Assay [1] can be described thus: NCI Yeast Anticancer Drug Screen. Data for the rad50 strain (AID 155).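 Note: 0% = growth of vehicle-only cultures of the same strain.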 As to conditions: S. cerevisiae rad50 strain growth inhibition, stronger effect = higher value. The method, boiled down: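 Inhibition values express reduced yeast growth in compound-treated cultures relative to vehicle-treated controls.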
Assay [2] can be described thus: NCI Yeast Anticancer Drug Screen. Data for the mec2-1 strain (AID 157). To be noted: S. cerevisiae mec2-1 strain, stronger effect = higher value. In a few lines: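 Mutant yeast (mec2-1) grown with compound; growth inhibition relative to vehicle control reported.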
A short description of assay [3]: NCI Yeast Anticancer Drug Screen. Data for the sgs1 mgt1 strain (AID 161).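 Note: 0% = growth of cultures given vehicle only.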 As to conditions: S. cerevisiae sgs1 mgt1 strain, stronger effect = higher value. The method, boiled down:
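Growth of a repair-deficient yeast mutant was monitored after compound treatment and expressed as inhibition relative to vehicle-treated cultures.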

The nature of assay [4]: NCI Yeast Anticancer Drug Screen. Data for the cln2 rad14 strain (AID 165).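 Note: 0% = growth equal to vehicle treated cultures.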 As to conditions: S. cerevisiae cln2 rad14 strain, stronger effect = higher value. In a few lines: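 Readout is yeast growth inhibition versus vehicle-treated controls, using a strain with cln2 and rad14 alterations exposed to compound.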
The nature of assay [5]: NCI Yeast Anticancer Drug Screen. Data for the bub3 strain (AID 167). As to conditions: S. cerevisiae bub3 mutant strain, stronger effect = higher value. The method, boiled down:
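Steps: expose the mutant yeast strain to compound; grow alongside vehicle-treated cultures; measure growth; express inhibition against the vehicle cultures.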

A short description of assay [6]: NCI Yeast Anticancer Drug Screen. Data for the mlh1 rad18 strain (AID 175). As to conditions: S. cerevisiae mlh1 rad18 strain growth inhibition, stronger effect = higher value. In a few lines:
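Genetically defined yeast (DNA repair-deficient) exposed to compounds; growth inhibition determined relative to vehicle.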

Where [7] appears, read: at 5.0 µM (retest, dose inferred, filed as 0.5).
Where [8] appears, read: at 50.0 µM (retest, dose inferred, filed as 5.0).

Consider nine compounds from PubChem BioAssay (NCI).

This is part of a sample that, as a whole, favours compounds with a hit. Of some 79,000 tested, about 15% had one in any assay. Values without a mark were called inactive. Calls of active or inactive are those of the source. Cut-off read from the data, not from the text of the source: active = growth inhibition above about 70%; inactive = the rest.

Consider `CCOC(=O)/C(Cl)=C(\OCC)C(=O)OCC`, for which the growth inhibition in assay [1] (setting [7]) was 14%; in assay [1] (setting [8]), 10%; in assay [1] (at 50.0 µM), -6.4%; in assay [2] (setting [7]) it was 6%; in assay [2] (setting [8]) it was 13%; in assay [2] (at 50.0 µM) it was 12.3%. The growth inhibition in assay [3] (setting [7]) is 2%; in assay [3] (setting [8]), 19%; in assay [3] (at 50.0 µM), 20%; in assay [4] (setting [7]) it was -5%; in assay [4] (setting [8]), 19%; in assay [4] (at 50.0 µM), 44.9%. Further, the growth inhibition in assay [5] (setting [7]) was -1%; in assay [5] (setting [8]), 8%; in assay [5] (at 50.0 µM), 26.4%; in assay [6] (setting [7]) it was 12%; in assay [6] (setting [8]), 22%; in assay [6] (at 50.0 µM) it was 21.1%.
In the case of `O=C(O)c1ccc2c(c1)CC1(C2)Cc2cc3c(cc2C1=O)CCC3` (stereo unspecified), the growth inhibition in assay [1] (setting [7]) was 34%; in assay [1] (setting [8]), 34%; in assay [1] (at 50.0 µM) it was 84.3% (active); in assay [2] (setting [7]) it was 22%; in assay [2] (setting [8]), 22%; in assay [2] (at 50.0 µM), 83.8% (active). Also, the growth inhibition in assay [3] (setting [7]) was 19%; in assay [3] (setting [8]), 19%; in assay [3] (at 50.0 µM), 79.5% (active); in assay [4] (setting [7]), 21%; in assay [4] (setting [8]), 21%; in assay [4] (at 50.0 µM), 83.1% (active). Besides, the growth inhibition in assay [5] (setting [7]) is 12%; in assay [5] (setting [8]), 12%; in assay [5] (at 50.0 µM), 81.8% (active); in assay [6] (setting [7]), 25%; in assay [6] (setting [8]), 25%; in assay [6] (at 50.0 µM), 79.9% (active).
On to `CC(=O)OCC1OC(OC(C)=O)C(On2nnc3c(-c4ccccc4)c(C)nn32)C(OC(C)=O)C1OC(C)=O` (stereo unspecified), for which the growth inhibition in assay [1] (setting [7]) is 0%; in assay [1] (setting [8]), 54%; in assay [1] (at 50.0 µM), 61.5%; in assay [2] (setting [7]), -1%; in assay [2] (setting [8]), 71% (active); in assay [2] (at 50.0 µM), 35.8%. The growth inhibition in assay [3] (setting [7]) is 2%; in assay [3] (setting [8]) it was 76% (active); in assay [3] (at 50.0 µM), 47.8%; in assay [4] (setting [7]), 1%; in assay [4] (setting [8]) it was 52%; in assay [4] (at 50.0 µM) it was 41.1%. For the same compound, the growth inhibition is -1% in assay [5] (setting [7]); 59% in assay [5] (setting [8]); 16.1% in assay [5] (at 50.0 µM); -3% in assay [6] (setting [7]); 58% in assay [6] (setting [8]); 36.2% in assay [6] (at 50.0 µM).
On to `COc1ccc2c(c1OC)C(C(Cl)(Cl)Cl)N1CCc3cc4c(cc3C1=C2)OCO4` (stereo unspecified), for which the growth inhibition is 15% in assay [1] (setting [7]); 54% in assay [1] (setting [8]); 67.2% in assay [1] (at 50.0 µM); 7% in assay [2] (setting [7]); 71% (active) in assay [2] (setting [8]); 74.5% (active) in assay [2] (at 50.0 µM). The growth inhibition in assay [3] (setting [7]) was 7%; in assay [3] (setting [8]) it was 72% (active); in assay [3] (at 50.0 µM) it was 78.4% (active); in assay [4] (setting [7]), 33%; in assay [4] (setting [8]), 80% (active); in assay [4] (at 50.0 µM), 80% (active). Moreover, the growth inhibition in assay [5] (setting [7]) was 20%; in assay [5] (setting [8]), 86% (active); in assay [5] (at 50.0 µM), 80.8% (active); in assay [6] (setting [7]), 11%; in assay [6] (setting [8]), 66%; in assay [6] (at 50.0 µM) it was 62.1%.
Turning to `CC1CC(C)CC(NC2=NCCO2)C1` (stereo unspecified), the growth inhibition was 13% in assay [1] (setting [7]); -5% in assay [1] (setting [8]); -4.1% in assay [1] (at 50.0 µM); 6% in assay [2] (setting [7]); -5% in assay [2] (setting [8]); 22.2% in assay [2] (at 50.0 µM). In addition, the growth inhibition was 12% in assay [3] (setting [7]); 13% in assay [3] (setting [8]); 21.6% in assay [3] (at 50.0 µM); 11% in assay [4] (setting [7]); 7% in assay [4] (setting [8]); 27.6% in assay [4] (at 50.0 µM). The growth inhibition was 27% in assay [5] (setting [7]); 15% in assay [5] (setting [8]); 7.8% in assay [5] (at 50.0 µM); 8% in assay [6] (setting [7]); -12% in assay [6] (setting [8]); 21.1% in assay [6] (at 50.0 µM).
With `N#CSc1cc(SC#N)c2ccccc2c1N`, the growth inhibition in assay [1] (setting [7]) was 0%; in assay [1] (setting [8]), -3%; in assay [1] (at 50.0 µM), 70.2% (active); in assay [2] (setting [7]), -2%; in assay [2] (setting [8]), -12%; in assay [2] (at 50.0 µM), 62.9%. Further, the growth inhibition in assay [3] (setting [7]) was 3%; in assay [3] (setting [8]), -9%; in assay [3] (at 50.0 µM), 57.9%; in assay [4] (setting [7]) it was 1%; in assay [4] (setting [8]), -27%; in assay [4] (at 50.0 µM), -1.2%. Further, the growth inhibition in assay [5] (setting [7]) was 19%; in assay [5] (setting [8]), 28%; in assay [5] (at 50.0 µM), 81% (active).
Consider `CCCCCCN(CCCCCC)CCC(=O)c1ccc2cc(Br)c3ccccc3c2c1`, for which the growth inhibition in assay [1] (setting [7]) is 26%; in assay [1] (setting [8]), 85% (active); in assay [1] (at 50.0 µM), 98.6% (active); in assay [2] (setting [7]), 38%; in assay [2] (setting [8]), 95% (active); in assay [2] (at 50.0 µM), 98.6% (active). The growth inhibition in assay [3] (setting [7]) is 75% (active); in assay [3] (setting [8]), 94% (active); in assay [3] (at 50.0 µM), 97.9% (active); in assay [4] (setting [7]), 8%; in assay [4] (setting [8]), 87% (active); in assay [4] (at 50.0 µM), 96.8% (active). For the same compound, the growth inhibition in assay [5] (setting [7]) is 20%; in assay [5] (setting [8]) it was 92% (active); in assay [5] (at 50.0 µM), 98.6% (active); in assay [6] (setting [7]), 43%; in assay [6] (setting [8]), 84% (active); in assay [6] (at 50.0 µM) it was 97.7% (active).
Turning to `O=c1cccccc1[O-].O=c1cccccc1[O-].O=c1cccccc1[O-].[Sm+3]`, the growth inhibition in assay [1] (setting [7]) is 33%; in assay [1] (setting [8]), 33%; in assay [1] (at 50.0 µM), 91.7% (active); in assay [2] (setting [7]), 19%; in assay [2] (setting [8]) it was 19%; in assay [2] (at 50.0 µM), 92.5% (active). Further, the growth inhibition is 21% in assay [3] (setting [7]); 21% in assay [3] (setting [8]); 90.5% (active) in assay [3] (at 50.0 µM); 17% in assay [4] (setting [7]); 17% in assay [4] (setting [8]); 90.2% (active) in assay [4] (at 50.0 µM). The growth inhibition in assay [5] (setting [7]) is 11%; in assay [5] (setting [8]) it was 11%; in assay [5] (at 50.0 µM), 93% (active); in assay [6] (setting [7]), 14%; in assay [6] (setting [8]), 14%; in assay [6] (at 50.0 µM), 90.4% (active).
As to `OC1(CCc2ccccc2)COC(C(F)(F)F)(C(F)(F)F)C1` (stereo unspecified), the growth inhibition is 18% in assay [1] (setting [7]); 24% in assay [1] (setting [8]); 76.4% (active) in assay [1] (at 50.0 µM); 16% in assay [2] (setting [7]); 18% in assay [2] (setting [8]); 66% in assay [2] (at 50.0 µM). Besides, the growth inhibition was 14% in assay [3] (setting [7]); 23% in assay [3] (setting [8]); 78.4% (active) in assay [3] (at 50.0 µM); 1% in assay [4] (setting [7]); 23% in assay [4] (setting [8]); 52.8% in assay [4] (at 50.0 µM). In addition, the growth inhibition in assay [5] (setting [7]) is 5%; in assay [5] (setting [8]), 21%; in assay [5] (at 50.0 µM), 61.1%.
